A short description of assay [1]: Nuclear factor erythroid 2-related factor 2/antioxidant responsive element (Nrf2/ARE) small molecule agonists: qHTS cell viability counter screen in human keratinocytes (AID 1919968; active = well fitted curve in the direction sought with a large enough effect in the repeat runs; an effect the other way counts as inactive or inconclusive; also: nearly all actives have a fitted effect of over 55% in size). A digest of the protocol: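 Parallel cytotoxicity read: KeratinoSens HaCaT cells, compound treatment 23 h, viability by CellTiter-Fluor fluorescence 1 h post-reagent.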
Assay [2] in a line: Nuclear factor erythroid 2-related factor 2/antioxidant responsive element (Nrf2/ARE) small molecule agonists: luciferase reporter gene qHTS assay in human keratinocytes (AID 1919969; also: nearly all actives have a fitted effect of over 35% in size; also: potency is read from the fitted curve at half-maximal effect). (In general: Reporter assays use an easily measured gene product as a stand-in for the process of interest.)
Assay [3] concerns the target Gonadotropin-releasing hormone receptor (Homo sapiens) (UniProt P30968). The experiment in a line: Human gonadotropin-releasing hormone receptor (GnRHR) small molecule agonists, calcium flux assay in GnRHR-HEK293 cells (AID 1920063). Also: nearly all actives have a fitted effect of over 35% in size. The procedure, abridged:
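Calcium flux, agonist mode, human GnRHR stably integrated in HEK293; dye 1 h at 37 C before compound; Ex/Em=480/540 kinetic read, 3 min; 15 concentrations, triplicate.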

The target of assay [4] is KiSS-1 receptor (Homo sapiens) (UniProt Q969F8). The experiment in a line: Human kisspeptin (KISS1R) small molecule agonists, calcium flux assay in KISS1R-HEK293 cells (AID 1920064; active = well fitted curve in the direction sought with a large enough effect in the repeat runs; an effect the other way counts as inactive or inconclusive). The procedure, abridged: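 Triplicate 15-concentration series were applied to dye-loaded human KISS1R HEK293 cells, and agonist-evoked calcium fluorescence was captured for 3 min.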
KiSS-1 receptor (Homo sapiens), sequence (Q969F8 whole entry, looked up): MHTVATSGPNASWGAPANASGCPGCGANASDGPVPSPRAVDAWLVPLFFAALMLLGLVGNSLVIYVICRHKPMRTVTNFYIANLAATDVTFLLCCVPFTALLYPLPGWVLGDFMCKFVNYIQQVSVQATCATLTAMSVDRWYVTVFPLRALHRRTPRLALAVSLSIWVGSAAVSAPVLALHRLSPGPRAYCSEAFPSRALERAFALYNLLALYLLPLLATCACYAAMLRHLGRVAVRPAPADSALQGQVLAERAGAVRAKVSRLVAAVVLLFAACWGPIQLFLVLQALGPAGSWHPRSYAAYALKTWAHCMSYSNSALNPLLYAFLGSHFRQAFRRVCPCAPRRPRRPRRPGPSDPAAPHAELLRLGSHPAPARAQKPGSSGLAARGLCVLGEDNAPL
(Calcium flux is commonly read through the fluorescence of an indicator in the cells.)

Assay [5] in a line: p53 small molecule agonists, cell-based qHTS assay with human liver microsomes (AID 1963577).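 Also: p53 response element beta-lactamase reporter cells with liver microsomes plus NADPH.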 The procedure, abridged:
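Steps: plate p53RE-bla cells, incubate 5 h at 37 C; add compound in DMSO; add microsomes (0.5 mg/mL final) and NADPH (0.5 mg/mL final); incubate 16 h at 37 C; add LiveBLAzer, 2 h RT; read fluorescence.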
A general note: Quantitative high-throughput screening tests each substance at several concentrations.

The nature of assay [6]: p53 small molecule agonists, cell-based qHTS assay with rat liver microsomes (AID 1963578). The procedure, abridged: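 Metabolic activation is supplied by rat liver microsomes with NADPH (each 0.5 mg/mL final). p53RE-bla cells incubate with compound 16 h at 37 C; reporter activity is measured by LiveBLAzer fluorescence.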
Assay [7] in a line: p53 small molecule agonists, cell-based qHTS assay with rat liver microsomes: qHTS cell viability counter screen (AID 1963580). Also: nearly all actives have a fitted effect of over 45% in size. A digest of the protocol:
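After the beta-lactamase ratio was read, CellTiter-Glo was added to the same wells and luminescence measured at 30 min; cells had been treated 16 h at 37 C with compounds, rat liver microsomes and NADPH (0.5 mg/mL final each).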

A short description of assay [8]: p53 small molecule agonists, cell-based qHTS assay: qHTS cell viability counter screen (AID 1963581). Also: nearly all actives have a fitted effect of over 45% in size. A digest of the protocol: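 Multiplexed with the reporter read, a CellTiter-Glo step (30 min, room temperature) gauges ATP-based viability of HCT-116 p53RE-bla cells after 16 h compound incubation at 37 C.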
Assay [9] in a line: p53 small molecule agonists, cell-based qHTS assay (AID 1963582; active = well fitted activation curve with a large enough effect in the signal ratio in the repeat runs, not every such curve was filed as active; the % refers to the signal ratio; also: potency is read from the fitted curve at half-maximal effect). The procedure, abridged:
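Beta-lactamase reporter cells (p53RE-bla) treated with compounds for 16 h at 37 C; FRET substrate, 2 h, room temperature; fluorescence intensity.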

The target of assay [10] is 5-hydroxytryptamine receptor 2A (Homo sapiens) (UniProt P28223). The experiment in a line: 5-hydroxytryptamine receptor 2A (HTR2A) small molecule antagonists, cell-based qHTS assay (AID 1963586). Also: nearly all actives have a fitted effect of over 45% in size. Also: potency is read from the fitted curve at half-maximal effect. The procedure, abridged:
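CHO cells stably expressing human HTR2A were plated for 18 h at 37 C, then loaded with calcium dye for 1 h. Compounds were preincubated 5 min at room temperature before DOI (4 nM solution) was added. Kinetic fluorescence was read for 3 min.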

The target is the same in assay [11]. The experiment in a line: 5-hydroxytryptamine receptor 2A (HTR2A) small molecule agonists, cell-based qHTS assay (AID 1963587). Also: nearly all actives have a fitted effect of over 30% in size. A digest of the protocol:
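CHO cells stably expressing human HTR2A, plated 18 h, loaded with calcium dye 1 h at 37 C. Agonist mode: compounds added and intracellular calcium fluorescence recorded kinetically for 2 min at 1 sec intervals.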

In assay [12] the target is Muscarinic acetylcholine receptor M1 (Homo sapiens) (UniProt P11229). The experiment in a line: Cholinergic receptor muscarinic 1 (CHRM1) small molecule antagonists, cell-based qHTS assay (AID 1963588). Also: nearly all actives have a fitted effect of over 40% in size. The procedure, abridged:
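Compounds were tested at 15 concentrations in three independent runs. Dye-loaded CHRM1-CHO cells were exposed 5 min at room temperature before stimulation by acetylcholine added at 50nM. Intracellular calcium was read kinetically on FDSS for 3 min.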

The target is the same in assay [13]. The experiment in a line: Cholinergic receptor muscarinic 1 (CHRM1) small molecule agonists, cell-based qHTS assay (AID 1963589). Also: nearly all actives have a fitted effect of over 35% in size. The procedure, abridged: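 qHTS, 15-point titration, 3 independent runs: compounds pin-transferred onto dye-loaded CHRM1-CHO cells (human M1), calcium fluorescence followed every second to detect agonism.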
A short description of assay [14]: cAMP Responsive Elements (CRE) small molecule agonists, cell-based qHTS assay (AID 1963590). A digest of the protocol: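 Quantitative HTS for CRE agonists: HEK 293T CRE-bla cells, overnight plating, 3 h compound incubation at 37 C/5% CO2, then 2 h room-temperature LiveBLAzer B/G FRET substrate loading.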
Assay [15] in a line: cAMP Responsive Elements (CRE) small molecule antagonists, cell-based qHTS assay (AID 1963591; active = well fitted inhibition curve with a large enough effect in the signal ratio in the repeat runs, not every such curve was filed as active; the % refers to the signal ratio). A digest of the protocol:
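Fluorescence intensity from cleaved LiveBLAzer B/G substrate (2 h, room temperature) quantified CRE-bla activity in HEK 293T cells exposed 3 h to compound with 0.25 uM final NKH477.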

Assay [16] has as its target D(2) dopamine receptor (Homo sapiens) (UniProt P14416). The experiment in a line: Dopamine D2 receptor (DRD2) small molecule antagonists, cell-based qHTS assay (AID 1963595; active = well fitted inhibition curve with a large enough effect in the signal ratio in the repeat runs, with a control signal flat; the % refers to the signal ratio). A digest of the protocol: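 Antagonist mode in DRD2-HEK293 cells: after compound addition with 0.1 mM Ro20-1724, cells received quinpirole (12 nM) and NKH477 (200 nM) for 30 min at room temperature; HTRF cAMP read after 1 h detection.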

Assay [17] is described as follows: p53 small molecule agonists, cell-based qHTS assay with human liver microsomes: qHTS cell viability counter screen (AID 1963579). Also: nearly all actives have a fitted effect of over 45% in size. A digest of the protocol: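 After the 460/530 nm beta-lactamase read, CellTiter-Glo was added to the same wells and luminescence measured after 30 min at room temperature, giving viability of p53RE-bla cells treated 16 h with compounds plus microsomes and NADPH.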

The target of assay [18] is Beta-2 adrenergic receptor (Homo sapiens) (UniProt P07550). The experiment in a line: Adrenergic beta2 receptor (ADRB2) small molecule antagonists, cell-based qHTS assay (AID 1963592). Also: series mostly up to about 92 µM; nearly all actives have a fitted effect of over 50% in size. The procedure, abridged: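 Assay format: CHO-ADRB2 cells, 18-20hr seeding at 37C/5% CO2, then compound plus 1nM isoproterenol agonist mix for 0.5hr RT. Homogeneous time-resolved fluorescence cAMP detection after 1hr, expressed as 665/615 nm ratio.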
Beta-2 adrenergic receptor (Homo sapiens), sequence (P07550 whole entry, looked up): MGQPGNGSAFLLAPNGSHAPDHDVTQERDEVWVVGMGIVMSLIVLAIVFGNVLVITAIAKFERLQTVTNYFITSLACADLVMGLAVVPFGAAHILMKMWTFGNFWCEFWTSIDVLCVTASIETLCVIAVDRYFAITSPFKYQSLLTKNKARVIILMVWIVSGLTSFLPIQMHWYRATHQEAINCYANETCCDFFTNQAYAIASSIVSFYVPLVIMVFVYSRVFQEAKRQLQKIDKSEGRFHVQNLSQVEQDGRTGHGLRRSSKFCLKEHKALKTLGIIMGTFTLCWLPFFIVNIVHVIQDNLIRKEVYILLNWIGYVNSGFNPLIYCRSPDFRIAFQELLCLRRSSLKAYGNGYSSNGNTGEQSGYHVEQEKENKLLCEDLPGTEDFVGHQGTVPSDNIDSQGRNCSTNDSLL

Assay [19] addresses D(2) dopamine receptor (Homo sapiens) (UniProt P14416). The experiment in a line: Dopamine D2 receptor (DRD2) small molecule agonists, cell-based qHTS assay (AID 1963594). Also: nearly all actives have a fitted effect of over 35% in size. A digest of the protocol: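 HEK293 cells stably expressing human DRD2, pre-treated with PDE inhibitor Ro20-1724 (0.1 mM final) and compound 10 min at room temperature, then stimulated with NKH477 (200nM […]) for 30 min. cAMP read by HTRF (665/620 nm).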

Unmarked numbers belong to inactive results. Records with an inconclusive call do not appear. The source made the active and inactive calls. Unless noted, calls follow the shape of the full dose curve.
% is scaled to controls: 0 for no effect and ±100 for the full control effect.

D(2) dopamine receptor (Homo sapiens), sequence (P14416 whole entry, looked up): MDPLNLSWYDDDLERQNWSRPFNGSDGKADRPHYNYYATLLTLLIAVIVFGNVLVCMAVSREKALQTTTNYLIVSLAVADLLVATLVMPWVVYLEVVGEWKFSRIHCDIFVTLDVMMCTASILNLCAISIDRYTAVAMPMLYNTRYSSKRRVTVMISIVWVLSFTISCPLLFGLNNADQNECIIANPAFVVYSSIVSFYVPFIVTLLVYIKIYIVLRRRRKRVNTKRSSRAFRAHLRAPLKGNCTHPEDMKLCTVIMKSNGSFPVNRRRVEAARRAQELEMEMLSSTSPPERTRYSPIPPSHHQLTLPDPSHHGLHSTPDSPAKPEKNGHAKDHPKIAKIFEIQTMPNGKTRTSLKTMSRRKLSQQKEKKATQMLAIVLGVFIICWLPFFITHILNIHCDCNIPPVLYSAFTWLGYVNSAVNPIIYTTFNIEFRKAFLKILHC
Muscarinic acetylcholine receptor M1 (Homo sapiens), sequence (P11229 whole entry, looked up): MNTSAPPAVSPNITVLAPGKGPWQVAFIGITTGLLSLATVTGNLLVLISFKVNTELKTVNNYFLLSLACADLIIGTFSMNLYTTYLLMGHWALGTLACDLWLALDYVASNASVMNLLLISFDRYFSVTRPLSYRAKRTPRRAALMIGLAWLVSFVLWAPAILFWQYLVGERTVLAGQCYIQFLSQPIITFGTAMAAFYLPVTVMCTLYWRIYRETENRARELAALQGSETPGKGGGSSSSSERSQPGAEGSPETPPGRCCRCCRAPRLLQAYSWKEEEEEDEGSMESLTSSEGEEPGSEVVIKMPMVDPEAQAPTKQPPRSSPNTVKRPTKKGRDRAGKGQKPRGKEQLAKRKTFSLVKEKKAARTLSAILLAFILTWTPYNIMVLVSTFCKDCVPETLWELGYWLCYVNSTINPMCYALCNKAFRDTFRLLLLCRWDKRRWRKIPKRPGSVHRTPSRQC
5-hydroxytryptamine receptor 2A (Homo sapiens), sequence (P28223 whole entry, looked up): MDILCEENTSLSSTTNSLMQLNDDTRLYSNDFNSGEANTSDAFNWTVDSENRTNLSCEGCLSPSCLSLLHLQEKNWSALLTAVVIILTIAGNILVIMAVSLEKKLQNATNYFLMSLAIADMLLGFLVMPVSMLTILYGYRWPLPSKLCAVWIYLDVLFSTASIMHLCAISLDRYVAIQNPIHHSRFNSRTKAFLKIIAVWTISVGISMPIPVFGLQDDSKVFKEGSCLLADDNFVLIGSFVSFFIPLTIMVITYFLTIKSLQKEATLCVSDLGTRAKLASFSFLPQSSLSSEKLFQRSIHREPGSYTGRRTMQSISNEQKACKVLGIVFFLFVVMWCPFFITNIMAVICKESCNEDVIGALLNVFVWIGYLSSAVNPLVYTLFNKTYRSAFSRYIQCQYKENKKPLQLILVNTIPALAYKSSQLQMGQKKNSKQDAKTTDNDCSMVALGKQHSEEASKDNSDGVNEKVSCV
Gonadotropin-releasing hormone receptor (Homo sapiens), sequence (P30968 whole entry, looked up): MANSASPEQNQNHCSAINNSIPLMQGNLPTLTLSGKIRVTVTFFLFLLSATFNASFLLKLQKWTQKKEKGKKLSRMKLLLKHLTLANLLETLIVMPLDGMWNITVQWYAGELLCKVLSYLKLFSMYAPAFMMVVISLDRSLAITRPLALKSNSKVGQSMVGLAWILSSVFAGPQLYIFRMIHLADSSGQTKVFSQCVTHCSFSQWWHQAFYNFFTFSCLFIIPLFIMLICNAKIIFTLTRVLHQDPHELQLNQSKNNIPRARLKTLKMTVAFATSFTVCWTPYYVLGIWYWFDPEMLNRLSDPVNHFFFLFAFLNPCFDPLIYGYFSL

For `CCN(CC)CC(=O)Nc1c(C)cccc1C(=O)OC`, the Potency result in assay [1], in [2], in assay [3], in assay [5], in [6] and in [7] was “inactive” each time. Also, the Potency entry in [8], in assay [9], in assay [10], in assay [11], in assay [12] and in [13] was “inactive” throughout. The Potency entry in assay [14], in [15] and in [16] was “inactive” throughout. For the same compound, the outcome in assay [4] was inactive.
Regarding `CCOC(=O)c1ccc(NC(=O)CN2CCCCC2)cc1`, the Potency result in assay [1], in [2], in [3], in assay [5], in assay [6] and in [17] was “inactive” throughout. The Potency result in assay [8], in [10], in assay [11], in assay [12], in [13] and in [14] was “inactive” throughout. The Potency entry in [15], in [18], in [19] and in assay [16] was “inactive” in each case. Also, the result in assay [4] was inactive.
On to `Cc1ccc(N(CCO)CCO)cc1`, for which the Potency result in assay [1], in assay [2], in assay [3], in [5], in assay [6] and in [17] was “inactive” each time. The Potency entry in assay [7], in assay [8], in assay [10], in [11], in assay [12] and in [13] was “inactive” throughout. Further, the Potency result in assay [14], in assay [15], in [18], in assay [19] and in assay [16] was “inactive” each time. Further, the result in assay [4] was inactive.
Turning to `Nc1cnn([C@@H]2O[C@H](CO)[C@@H](O)[C@H]2O)c(=O)n1`, the Potency result in assay [1], in assay [2], in [3], in assay [5], in assay [6] and in [7] was “inactive” each time. For the same compound, the Potency result in assay [8], in assay [10], in [11], in [12], in assay [13] and in assay [14] was “inactive” in each case. The Potency result in assay [15], in assay [18] and in assay [19] was “inactive” each time. In addition, the outcome in [4] was inactive. Also, in [9], the Potency is 1.45 µM (active).
For `CN1CCCC(n2nc(Cc3ccc(Cl)cc3)c3ccccc3c2=O)CC1` (stereo not drawn), the Potency result in assay [1], in assay [2], in assay [3], in assay [5], in assay [6] and in [17] was “inactive” in each case. Besides, the Potency result in assay [7], in [9], in assay [13] and in assay [19] was “inactive” in each case. The result in assay [4] was inactive. In addition, the Potency in assay [10] is 460 nM (active).
Turning to `O=C=NCc1cccc(CN=C=O)c1`, the results for the activity change, negative = cytotoxicity in assay [1], in assay [17] and in assay [8] were 3.98% [at 19 µM], 2.85% [at 13.5 µM] and 8.14% [at 13.5 µM], respectively. The activity, positive = activation in assay [2] was -9.19% [at 19 µM]. In assay [3], the activity change was -0.327% [at 11.8 µM, active compounds read high]. The activation in assay [4] is 0.462% [at 15.8 µM]; in assay [5] it was -0.418% [at 13.5 µM]; in [6], 0.266% [at 13.6 µM]; in assay [9], -3.35% [at 13.5 µM]; in assay [11] it was 3.99% [at 15.9 µM]; in [14], 1.18% [at 19 µM]. For the same compound, in assay [19], the activation is -2% [at 19 µM]. For the same compound, the figures for the activity, negative = inhibition in assay [10] and in assay [12] were 11.7% [at 12.7 µM] and -10.9% [at 12.6 µM], respectively. Further, the figures for the activity change, negative = inhibition in assay [15], in [18] and in [16] were 0.972% [at 18.9 µM], -5.04% [at 19 µM] and 2.32% [at 18.9 µM], respectively.
On to `CC(C)(C)OC(=O)N1C[C@@H](F)C[C@H]1C(=O)O`, for which the Potency entry in [1], in [2], in assay [3], in assay [5], in assay [6] and in assay [17] was “inactive” in each case. Further, the Potency result in [8], in assay [10], in [12], in assay [14], in assay [15] and in assay [18] was “inactive” in each case. Besides, the Potency result in [19] and in assay [16] was “inactive” each time. Besides, the outcome in assay [4] was inactive.
As for `NC(=O)C(=O)N/N=C/c1ccc([N+](=O)[O-])o1`, the Potency entry in [1], in assay [3], in assay [5], in assay [6], in assay [17] and in [7] was “inactive” in each case. In addition, the Potency result in [9], in [10], in assay [11], in [12], in assay [14] and in [15] was “inactive” each time. Further, the Potency result in assay [18] and in [16] was “inactive” each time. In addition, the Potency in assay [2] is 29.8 µM (active). For the same compound, in [4], the outcome was inactive.

The values above are taken from PubChem BioAssay (Tox21).
